Where “and” joins values, the source holds several entries; their conditions need not be identical. Identical values can stand only once. Calls of active or inactive are those of the source. The calls were made as follows: active = hit-call score of the fitted dose curve at least 0.9, where 1 is the maximum; inactive = score below 0.9.

Read-out in this experiment: Plasminogen activator inhibitor-1 (PAI1), SERPINE1 (gene 5054)
Description: BSK_BE3C_PAI1: BioMAP Diversity Plus: BE3C Assay for Plasminogen activator inhibitor-1 (PAI1) Biomarker Activity (AID 2283037). The settings on record: primary human bronchial epithelial cells; actives raise or lower the signal. As for the experimental part:
BSK_BE3C is a cell-based, multiplexed-readout assay that uses bronchial epithelial cell, a human lung primary cell, with measurements taken at 24 hours after chemical dosing in a 96-well plate.BSK_BE3C_PAI1 is an assay component measured in the BSK_BE3C assay. It measures PAI-1 antibody related to regulation of gene expression using ELISA technology.Data from the assay component BSK_BE3C_PAI1 was analyzed into 1 assay endpoint. This assay endpoint, BSK_BE3C_PAI1, was analyzed with bidirectional fitting relative to DMSO as the negative control and baseline of activity. Using a type of binding reporter, gain or loss-of-signal activity can be used to understand changes in the signaling as they relate to the gene SERPINE1. Furthermore, this assay endpoint can be referred to as a primary readout, because this assay has produced multiple assay endpoints where this one serves a signaling function. To generalize the intended target to other relatable targets, this assay endpoint is annotated to the cytokine intended target family, where the subfamily is plasmogen activator inhibitor.
The levels of cell surface (or secreted, indicated by the prefix "s") biomarker endpoints were measured by ELISA. Overt cytotoxicity to cells in confluent adherent cultures (all systems other than the BT system) was assessed by measuring total protein levels using sulforhodamine B (SRB) staining in parallel cultures at the time of biomarker measurements, indicated as SRB endpoints. For proliferation assays for adherent cell types, individual cell types are cultured at sub-confluence and relative cell numbers quantified by SRB staining at time points optimized for each system (48 h: 3C and CASM3C systems; 72 h: BT and HDF3CGF systems; 96 h: SAg system). SRB was performed by staining cells with 0.1% SRB after fixation with 10% TCA and reading wells at 560 nm.Viability and proliferation of PBMC (T cells) was quantified by Alamar Blue reduction for the SAg and BT systems. For PBMC viability (referred to as PBMC Cytotoxicity within the assay endpoint names), cells were plated (75,000/well in a 96-well plate) and then chemical samples added for 1 h before addition of activators, SEB and TSST-1 (20 ng/mL final concentration each). Cells were incubated for 90 h. Then, Alamar Blue (20 uL/well) (Invitrogen, Cat DAL1100) was added for 6 h, and the plates were read with a fluorescence microplate reader at 546/580 nm (excitation/emission). For PBMC proliferation, cells were plated and activated as above but incubated for only 16 h prior to addition of Alamar Blue. Plates were read after 6 h.
Turning to `CCCCCCCC1CCCC1=O` (stereo not given), the AC50 is 36.6 µM (active).

Turning to `Nc1ccc(N)c([N+](=O)[O-])c1`, the outcome was inactive.

Consider `CC(C)CCCC(C)(C)O`, for which the result was inactive.

As to `CC=CC(=O)C1=C(C)C=CCC1(C)C`, the outcome was inactive.

As to `O=S1(=O)CC(Cl)(Cl)C(Cl)(Cl)C1`, the AC50 was 1.61 µM (active).

In the case of `CC(=O)c1ccc(C)cc1`, the outcome was inactive.

`c1ccc(Sc2ccccc2)cc1`: the half-maximal activity concentration (AC50) was 28.1 µM (active).

On to `CC1(C)[C@H](C=C(Cl)Cl)[C@H]1C(=O)OCc1cccc(Oc2ccccc2)c1`, for which the outcome was inactive.

In the case of `CC(C)(C)c1cccc(O)c1`, the result was inactive.

For the compound `C[C@]12CC[C@@H]3c4ccc(O)cc4CC[C@H]3[C@@H]1CC[C@@H]2O`, the outcome was inactive.

Consider `COc1ccccc1NC(=O)CC(C)=O`, for which the result was inactive.

In the case of `NC(=O)c1c(Cl)cccc1Cl`, the outcome was inactive.

As to `CCCCCCCCCC(=O)OCC`, the result was inactive.

Take `CCn1cc(C(=O)O)c(=O)c2ccc(C)nc21`: the outcome was inactive.

Consider `CC(C)(CO)CO`, for which the result was inactive.

In the case of `C#C[C@]1(O)CC[C@H]2[C@@H]3CCc4cc(O)ccc4[C@H]3CC[C@@]21C`, the result was inactive.

With `C=C(F)C(=O)OC(C(F)(F)F)C(F)(F)F`, the result was inactive.

Regarding `C=C1CC/C=C(\C)CC[C@@H]2[C@@H]1CC2(C)C`, the outcome was inactive.

As to `CCOC(=O)CCCCCCCCC(=O)OCC`, the outcome was inactive.

Take `C=C(C)C(N)=O`: the outcome was inactive.

Turning to `COC(=O)c1ccc(C(=O)OC)cc1`, the result was inactive.

As to `c1ccc2c(c1)-c1ccc3ccc4cccc5cc-2c1c3c45`, the outcome was inactive.

On to `CCC(=O)OCC=Cc1ccccc1`, for which the result was inactive.

For `O=C1OC2(c3ccc(O)cc3Oc3cc(O)ccc32)c2ccccc21`, the outcome was inactive.

For `C=C(C)C(=O)OCCC(F)(F)C(F)(F)C(F)(F)C(F)(F)C(F)(F)C(F)(F)C(F)(F)C(F)(F)F`, the result was inactive.

In the case of `CCCCOCCOCCO`, the result was inactive.

Regarding `O=C(O)C(F)(F)OC(F)(F)C(F)(F)OC(F)(F)C(F)(F)C(F)(F)C(F)(F)F`, the outcome was inactive.

Consider `O=C(O)C(F)(F)C(F)(F)C(F)(F)C(F)(F)C(F)(F)C(F)(F)C(F)(F)C(F)F`, for which the outcome was inactive.

In the case of `c1ccc(OCCOc2ccccc2)cc1`, the result was inactive.

As for `C=CC(=O)OCC(CO)(COC(=O)C=C)COC(=O)C=C`, the result was inactive.

On to `O=C(c1ccc(OCCN2CCCCC2)cc1)c1c(-c2ccc(O)cc2)sc2cc(O)ccc12`, for which the concentration at half-maximal activity (AC50) was 22.4 µM (active).

As for `CC/C(=C(\c1ccccc1)c1ccc(OCCN(C)C)cc1)c1ccccc1`, the AC50 was 11.5 µM (active) and 11.7 µM (active).

Consider `CC(=O)OC(C)(C)C1CC=C(C)CC1` (stereo not given), for which the result was inactive.

`OCCN1CCOCC1`: the outcome was inactive.

In the case of `OCC(F)(OC(F)(F)C(F)(OC(F)(F)C(F)(F)C(F)(F)F)C(F)(F)F)C(F)(F)F` (stereo not given), the result was inactive.

With `CCCCN(CCO)CCO`, the outcome was inactive.

Turning to `CC1=CC(C)C(C=O)C(C)C1` (stereo not given) (tested in a mixture with another compound), the outcome was inactive.

In the case of `CCOC(=O)C=Cc1ccccc1`, the outcome was inactive.

Regarding `CC(=O)OCC=C(C)CCC=C(C)CCC=C(C)C`, the AC50 was 0.016 µM (active).

Regarding `CCCCCCCCCCCCS`, the result was inactive.

As usually defined, the AC50 is the concentration giving half of the maximal activity seen.

The values are drawn from PubChem BioAssay (EPA / NIEHS).
